This note sets out measurements from PubChem BioAssay (NCATS).

Inconclusive results are not listed. The source made the active and inactive calls. Calls come from the whole dose curve; as a rule, active = well fitted inhibition curve with a large enough effect; inconclusive = small, poorly fitted or top-dose-only effect; inactive = no such curve, though single readings can be large or run the other way.

The experiment can be described thus: Primary qHTS for inhibitors of La Crosse Virus (LACV) - induced cell death in SH-SY5Y cells (AID 1508616).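 Note: top concentration of the series differs between compounds; higher means more rescue of cells from virus-induced death.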 The settings on record: SH-SY5Y LACV cytopathicity rescue, ATP luminescence, 6 d; series mostly up to 4.29 µM. An excerpt:
Assay Provider: Karin Peterson Ph.D.
National Institute of Allergy and Infection Diseases, National Institute of Health
La Crosse Virus (LACV) is a California serogroup mosquito-borne arbovirus, family Peribunyaviridae, which is an endemic pathogen in North America and can induce a rare, life-threatening neurological disease in children. LACV was first isolated in the early 1960s, from a summer "rural encephalitis" case in La Crosse, Wisconsin, USA. Since then, LACV encephalitis cases have been found in more than twenty states, with most cases in the Mississippi and Ohio River basins. The life cycle of LACV is maintained between the vector, the eastern tree-hole mosquito Aedes triseriatus, and vertebrate hosts including eastern gray squirrels (Sciurus carolinensis) and chipmunks (Tamiasstriatus grinseus). […] Most LACV infections in humans are asymptomatic or induce mild clinical symptoms of fever, headache, lethargy and vomiting. However, in some cases LACV can cause severe neuroinvasive disease, including encephalitis, meningitis, and meningoencephalitis, requiring hospitalization. To date, there is neither a licensed vaccine nor a Food and Drug Administration (FDA) approved antiviral therapy available to prevent or treat LACV encephalitis. The primary treatment for viral encephalitis is palliative care due to the lack of therapeutics. In the current study, we conducted a screen of 4,096 FDA approved and bioactive small molecules against LACV, by screening for rescue of LACV-induced cell death in SH-SY5Y cells.
LACV-induced cytopathicity assay
SEQUENCE No. (1,2, 3, etc.); […] (e.g., Cells, Incubation, Reagent, etc.); VALUE and DESCRIPTION.
1. Reagent; 2 uL; Cell solution.
3. Compounds; 23nL; Compound library
4. Reagent; 12 uL; LACV virus
6. Reagent; 24 uL; ATPLite (PerkinElmer)
7. Time; 5 min; Room temperature
8. Detection; Luminescence; View
NOTES (numbers refer to sequence above)
1. Seed 6000 SH-SY5Y cells (ATCC CRL-2266) in 2 microL/well media (DMEM/F12 10% FBS, 1x L-Glutamine, 1x Pyruvate, 1x NEAA, 1x Pen/Strep) in 384-well assay plates (tissue culture treated, white, solid bottom).
2. Incubate at 37 degrees C with 5% CO2 for 24 hr.
3. Dispense 23 nL/well compounds in DMSO via pin transfer.
4. Dispense 12 microL/well of LACV (LACV/human/1978) in media at 0.01 MOI.
5. Incubate at for 6 days at 37C 5% CO2
6. Dispense 24 microL/well of ATPLite 1step Luminescence assay system (PerkinElmer).
7. Incubate for 5 min at room temperature.
8. Read luminescence signal (Viewlux plate reader, PerkinElmer). Data was normalized with DMSO control wells containing LACV as 0%, and DMSO control wells without virus as 100%.
In general terms: Quantitative high-throughput screening tests each substance at several concentrations.
As for `CC[C@]1(O)C[C@@H]2CN(CCc3c([nH]c4ccccc34)[C@@](C(=O)OC)(c3cc4c(cc3OC)N(C)[C@H]3[C@@](O)(C(=O)OC)[C@H](OC(C)=O)[C@]5(CC)C=CCN6CC[C@]43[C@@H]65)C2)C1`, the outcome was inactive. To `CC(=O)N[C@@H](CS)C(=O)O` belongs “inactive”. As for `COC[C@@H](c1ccc(C(F)(F)F)cc1)N1CCN(C2(C)CCN(C(=O)c3c(C)ncnc3C)CC2)C[C@H]1C`, the outcome was inactive. Turning to `CC(=O)CCCCn1c(=O)c2c(ncn2C)n(C)c1=O`, the call was inactive. In the case of `O=c1[nH]cnc2c1ncn2[C@H]1CC[C@@H](CO)O1`, the compound was called inactive. As to `NCCS`, the result was inactive. On to `CCN(CC)CCNC(=O)c1ccc(N)cc1`, for which the compound was called inactive. `O=C1NCC2(CCN(CCc3ccccc3)CC2)O1`: the compound was called inactive. As for `CCN1CCC[C@H]1CNC(=O)c1cc(S(N)(=O)=O)ccc1OC`, the outcome was inactive. The same measure for `CC(=O)O[C@]1(C(C)=O)CC[C@H]2[C@@H]3C=C(Cl)C4=CC(=O)[C@@H]5C[C@@H]5[C@]4(C)[C@H]3CC[C@@]21C`: “inactive”; for `Clc1ccc(C(c2ccc(Cl)cc2)n2cc[n+](CC(OCc3ccc(Cl)cc3Cl)c3ccc(Cl)cc3Cl)c2)cc1` (stereo not given): “inactive”; for `OC[C@@H](O)[C@H](O)[C@H](O)[C@@H](O)CO`: “inactive”.

With `O=C(NCCN1CCOCC1)c1ccc(Cl)cc1`, the compound was called inactive. Turning to `Clc1ccc(Cn2c(CN3CCCC3)nc3ccccc32)cc1`, the compound was classed as inactive. On to `NC(N)=Nc1nc(CSCC/C(N)=N/S(N)(=O)=O)cs1`, for which the call was inactive. With `O=C(O)CCc1nc(-c2ccccc2)c(-c2ccccc2)o1`, the compound was classed as inactive. On to `COC(=O)[C@@H]1[C@H]2C[C@H]3c4[nH]c5ccccc5c4CCN3C[C@@H]2CC[C@@H]1O`, for which the call was inactive. Consider `CC(=O)c1ccc(S(=O)(=O)NC(=O)NC2CCCCC2)cc1`, for which the call was inactive. With `O=C1NC(=O)C(c2ccccc2)(c2ccccc2)N1`, the compound was classed as inactive. In the case of `O=C(O)Cc1cccc2ccccc12`, the call was inactive. `C[N+](C)(C)CC(=O)O`: the result was inactive. As to `CC(C)(C)c1ccc(C(O)CCCN2CCC(C(O)(c3ccccc3)c3ccccc3)CC2)cc1` (stereo not given), the result was inactive.

With `COc1cccc(-c2cc(=O)c3ccccc3o2)c1N`, the call was inactive.

Consider `CCn1cc(C(=O)O)c(=O)c2ccc(C)nc21`, for which the compound was called inactive. With `CC1=C(/C=C/C(C)=C/C=C/C(C)=C/C(=O)Nc2ccc(O)cc2)C(C)(C)CCC1`, the result was inactive. With `CC/C(=C(\c1ccccc1)c1ccc(OCCN(C)C)cc1)c1ccccc1`, the compound was called inactive. Consider `CCN(CC)C(=O)c1ccc(O)c(OC)c1`, for which the outcome was inactive.

On to `O=c1c(-c2ccc(O)cc2)coc2cc(O)ccc12`, for which the compound was called inactive. Turning to `CN(C)c1cc(NC(=O)CNC(C)(C)C)c(O)c2c1C[C@@H]1C[C@H]3[C@H](N(C)C)C(=O)C(C(N)=O)=C(O)[C@@]3(O)C(=O)C1=C2O`, the compound was classed as inactive. The same measure for `CC(=O)Oc1cc2c(s1)CCN(C(C(=O)C1CC1)c1ccccc1F)C2` (stereo not given): “inactive”; for `C[C@@H](O)[C@H]1C(=O)N2C(C(=O)O)=C(S[C@@H]3CN[C@H](C(=O)N(C)C)C3)[C@H](C)[C@H]12`: “inactive”. Turning to `Cc1cccc(C)c1OCC(C)N` (stereo not given), the compound was classed as inactive. The same measure for `COc1ccc2cccc(CCNC(C)=O)c2c1`: “inactive”; for `CCCCC1C(=O)N(c2ccccc2)N(c2ccccc2)C1=O`: “inactive”; for `CC(C)NCC(O)COc1cccc2[nH]ccc12` (stereo not given): “inactive”.

Regarding `COc1ccccc1N1CCN(CCCNc2cc(=O)n(C)c(=O)n2C)CC1`, the result was inactive. Regarding `N#C[C@H]1C[C@H]2C[C@@H]2N1C(=O)[C@@H](N)C12CC3CC(CC(O)(C3)C1)C2`, the result was inactive. To `CCCNC(=O)NS(=O)(=O)c1ccc(Cl)cc1` belongs “inactive”. On to `O=c1cc(-c2ccc(O)cc2)oc2cc(O)cc(O)c12`, for which the result was inactive. On to `CCN(CC)CCOC(=O)c1ccc(N)cc1`, for which the call was inactive.
